In the library only some 6.7% were active in any assay of this set; here they are far more common.
Pf Dd2 inh = P. falciparum Dd2 growth inhibition. SYBR Green, 72 h; active compounds read low. activity change, % at 10 µM. 2.3% of 94,000 active. AID 1159554; in the data active means activity change below about -80%
C diff growth = blocks growth of Clostridium difficile; growth activity, negative = inhibition, % at 16 µg/mL (by protocol); 0.25% of 86,000 active; AID 1259249; Clostridium difficile clinical isolate growth, OD600, 24 h; active compounds read low;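 active means mean growth activity at or below -80% and every replicate also at or below -80%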;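 further: 0% = DMSO wells and -100% = levofloxacin 16 µg/mL wells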
T cruzi growth = T. cruzi proliferation inhibition; 5.9% of 77,000 active; T. cruzi beta-gal in NIH3T3, GalScreen luminescence, 90 h; inhibition, % at 8.34 µM;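 active means mean inhibition above about 93%, with at least 55% of replicates each passing it, limit read from the data, passing the limit was not always enough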
An asterisk follows results filed as active; u = inconclusive; x = no result given; ! = repeats disagree.

SMILES | Pf Dd2 inh | C diff growth | T cruzi growth
O=C(c1ccc(F)cc1)N1CCCCN2[C@H](CO)[C@@H](c3ccc(-c4ccccc4)cc3)[C@@H]2C1 | -6.1 | 40.3 | 87.8
O=C(C[C@@H]1CC[C@H]2[C@@H](COC[C@@H](O)CN2C(=O)Nc2ccc(Cl)c(Cl)c2)O1)NCc1ccc(Cl)cc1 | -5.4 | -90.5* | 51.1
CN1CCN(C(=O)C[C@H]2CC[C@H]3[C@@H](COC[C@@H](O)CN3S(=O)(=O)c3cccc(Cl)c3)O2)CC1 | 8.0 | x | -16.3
C[C@@H]1CN([C@H](C)CO)S(=O)(=O)c2ccc(/C=C/c3ccccc3)cc2O[C@@H]1CN(C)C(=O)Nc1cc(F)ccc1F | -64.3 | 0.9 | x
C[C@@H]1CCCCO[C@H](CN(C)Cc2ccncc2)[C@@H](C)CN([C@@H](C)CO)C(=O)c2cc(NC(=O)Nc3ccccc3)ccc2O1 | -76.5 | -0.7 | 20.4
O=C(NC1CCCC1)N1CCCCN2[C@H](CO)[C@@H](c3ccc(-c4cccnc4)cc3)[C@@H]2C1 | -38.6 | 7.8 | 59.3
C[C@H]1CN([C@@H](C)CO)S(=O)(=O)c2ccc(-c3ccccc3F)cc2O[C@@H]1CN(C)S(C)(=O)=O | 14.9 | -10.2 | -48.1
CO[C@H]1CN(C)C(=O)c2ccc(NC(C)=O)cc2OC[C@@H](C)N(C(=O)c2cccnc2)C[C@@H]1C | 7.0 | 1.0 | 22.3
CN(C)C(=O)c1cccc(-c2ccc([C@@H]3[C@H]4CN(C(=O)C5CCCC5)CCCCN4[C@H]3CO)cc2)c1 | 17.5 | -9.3 | 80.0
C[C@H](CO)N1C[C@H](C)[C@@H](CN(C)S(=O)(=O)c2cn(C)cn2)Oc2cc(C#Cc3cccc(F)c3)ccc2S1(=O)=O | -67.3 | 0.1 | 47.3
O=C(N[C@H]1CC[C@@H](CCn2cc(-c3ccccc3)nn2)O[C@@H]1CO)c1cnccn1 | -29.9 | -3.3 | 12.9
C[C@H](CO)N1C[C@H](C)[C@H](CN(C)CC2CC2)Oc2ccc(NS(=O)(=O)c3ccc(Cl)cc3)cc2C1=O | -5.3 | -2.8 | -1.6
C[C@H]1CN([C@@H](C)CO)C(=O)Cc2cc(NC(=O)Cc3cn(C)c4ccccc34)ccc2O[C@@H]1CN(C)S(=O)(=O)c1cccs1 | 3.3 | -12.0 | 34.8
CCCNC[C@H]1[C@@H](c2ccc(C3=CCCCC3)cc2)[C@@H](CO)N1C(=O)C1CCC1 | -83.3* | 6.6 | x
CCNC(=O)C[C@@H]1CC[C@@H]2[C@@H](COc3ccc(NC(=O)c4cc(C)on4)cc3C(=O)N2C)O1 | -3.1 | 4.9 | 1.6
C[C@@H]1CCCCO[C@H](CN(C)C(=O)Cc2ccccc2)[C@@H](C)CN([C@@H](C)CO)C(=O)c2cc(NC(=O)Nc3ccc(C(F)(F)F)cc3)ccc2O1 | -87.0* | -4.0 | 69.5
COc1ccc(S(=O)(=O)N[C@@H]2CC[C@H](CCn3cc(-c4ccccc4F)nn3)O[C@@H]2CO)cc1 | -92.1* | -0.8 | 12.2
CO[C@@H]1CN(C)C(=O)c2ccc(NS(=O)(=O)c3ccc(C)cc3)cc2OC[C@@H](C)N(Cc2nccs2)C[C@@H]1C | -6.9 | x | 44.6
C[C@H]1CN([C@@H](C)CO)C(=O)c2cccc(NS(=O)(=O)c3ccc(Cl)cc3)c2O[C@@H]1CN(C)Cc1ccc(Cl)c(Cl)c1 | -16.7 | 17.7 | 66.1
CCCN(C)C[C@H]1OCCCC[C@@H](C)Oc2ccc(NS(C)(=O)=O)cc2C(=O)N([C@H](C)CO)C[C@@H]1C | 0.2 | 3.0 | 37.9
COc1ccc2c3c([nH]c2c1)[C@H](CO)N(Cc1ccccc1Cl)CC31CN(C(C)=O)C1 | -90.4* | -1.6 | x
C[C@H]1CN([C@@H](C)CO)S(=O)(=O)c2ccc(C3=CCCCC3)cc2O[C@H]1CN(C)C(=O)c1ccc(F)cc1 | -63.4 | 4.1 | 111.5
CN(C)C(=O)c1cccc(-c2cccc(-c3nc(C(=O)NC4CCCCC4)cc4c3[C@H](CCO)N([S@@](=O)C(C)(C)C)C4)c2)c1 | -84.2* | x | 77.7
CCCN1[C@@H]2c3ccc(-c4ccc(OC)cc4)c(=O)n3C[C@H]1[C@H](CO)[C@H]2C(=O)NCC | 45.0 | -11.1 | x
C[C@@H]1CCCCO[C@@H](CN(C)S(=O)(=O)c2ccc(Cl)cc2)[C@H](C)CN([C@H](C)CO)C(=O)c2cc(NC(=O)Nc3ccc(F)cc3)ccc2O1 | -81.1* | 7.9 | 89.2
SMILES | Pf Dd2 inh | C diff growth | T cruzi growth
C[C@@H]1CN([C@@H](C)CO)S(=O)(=O)c2ccc(C#Cc3ccncc3)cc2O[C@H]1CN(C)S(=O)(=O)c1ccc(F)cc1 | -86.4* | 2.4 | 90.5
Cc1noc(C)c1NC(=O)Nc1ccc2c(c1)C(=O)N([C@H](C)CO)C[C@H](C)[C@@H](CN(C)Cc1ccc(Cl)c(Cl)c1)OCCCC[C@H](C)O2 | -26.0 | -2.7 | 36.6
N#Cc1ccc(-c2ccc(C3[C@@H]4CN(C(=O)C5CCCC5)C[C@H]3N4)cc2)cc1 (stereo partly drawn) | -80.8* | 2.5 | x
CCCN1[C@H](C(=O)OC)[C@@H](CO)[C@@H]2Cn3c(ccc(C4=CCCC4)c3=O)[C@@H]21 | -0.2 | -0.4 | 14.0
CCNC(=O)Nc1ccc2c(c1)C(=O)N(C)[C@H]1CC[C@@H](CC(=O)NCCOC)O[C@@H]1CO2 | 4.9 | 4.0 | 10.4
COc1ccc(NC(=O)N(C)C[C@@H]2OCCCC[C@@H](C)Oc3ccc(NC(=O)Cc4ccccc4)cc3C(=O)N([C@@H](C)CO)C[C@@H]2C)cc1 | -57.7 | -4.7 | 31.0
O=C(C1CC1)N1C[C@@H]2N[C@H](C1)C2c1ccc(-c2ccccc2F)cc1 (stereo partly drawn) | -87.1*! | 1.0 | x
C[C@H]1CN([C@@H](C)CO)C(=O)c2cc(C#CCc3ccccc3)cnc2O[C@H]1CN(C)Cc1ccccc1 | -76.3 | -0.5 | x
COc1ccc(NC(=O)N(C)C[C@H]2OCCCC[C@H](C)Oc3ccc(NC(=O)c4ccccc4)cc3C(=O)N([C@H](C)CO)C[C@H]2C)cc1 | -95.1* | -2.3 | x
C[C@@H]1CN([C@@H](C)CO)C(=O)c2cc(NC(=O)Nc3ccc(F)cc3)ccc2O[C@@H](C)CCCCO[C@@H]1CN(C)S(=O)(=O)c1ccc(F)cc1 | u | 0.0 | 57.6
CC(C)NC(=O)Nc1ccc2c(c1)C(=O)N([C@@H](C)CO)C[C@H](C)[C@@H](CN(C)Cc1ccc(Cl)c(Cl)c1)OCCCC[C@H](C)O2 | x | 5.3 | x
COCCNC(=O)C[C@@H]1CC[C@H]2[C@H](COc3ccc(NC(=O)c4cc(C)on4)cc3C(=O)N2C)O1 | 18.4 | 2.1 | -25.1
O=S(=O)(N[C@H]1CC[C@H](CCn2cc(-c3ccccn3)nn2)O[C@@H]1CO)c1cccc(Cl)c1 | -13.2 | x | 17.5
CO[C@@H](CN(C)C(=O)c1ccccc1F)[C@@H](C)CN([C@@H](C)CO)S(=O)(=O)c1ccc(Cl)cc1 | 6.8 | x | -22.2
C[C@H](CO)N1C[C@H](C)[C@@H](CN(C)C(=O)Nc2ccc(F)cc2)OCc2ccccc2-c2c(n(C)c3ccccc23)C1=O | -92.1* | -0.1 | 47.1
CC(C)C#Cc1ccc2c(c1)O[C@@H](CN(C)C(=O)c1ccccn1)[C@@H](C)CN([C@@H](C)CO)S2(=O)=O | -40.2 | 4.3 | 9.1
